Compounds without any hit were thinned out: in the full panel of roughly 83,000, 20% have a hit.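 Cell lines were cultured in 96-well plates, exposed to a single compound concentration, and assessed for percent growth 48 hours later.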 Active and inactive are the calls of the source. How the source made its calls: active means growth percent below 10; inactive means the rest.
Columns and labels:
Assay in all cases: NCI-60 one-dose screen, 48 h (100 = growth as untreated, 0 = no growth, -100 = all killed)
Details in all cases: 10 µM unless noted
HCT-15 colon = tested on: HCT-15 colon
HT29 colon = tested on: HT29 colon
SNB-75 CNS = tested on: SNB-75 CNS
SNB-19 CNS = tested on: SNB-19 CNS
PC-3 prostate = tested on: PC-3 prostate
SK-MEL-5 melanoma = tested on: SK-MEL-5 melanoma
UACC-62 melanoma = tested on: UACC-62 melanoma
LOX IMVI melanoma = tested on: LOX IMVI melanoma
SK-MEL-28 melanoma = tested on: SK-MEL-28 melanoma
SK-MEL-2 melanoma = tested on: SK-MEL-2 melanoma
EKVX NSCLC = tested on: EKVX NSCLC
SN12C renal = tested on: SN12C renal
UO-31 renal = tested on: UO-31 renal
TK-10 renal = tested on: TK-10 renal
ACHN renal = tested on: ACHN renal
A498 renal = tested on: A498 renal
CCRF-CEM leukemia = tested on: CCRF-CEM leukemia
MOLT-4 leukemia = tested on: MOLT-4 leukemia
CAKI-1 renal = tested on: CAKI-1 renal

Measured: growth

Cn1c(=O)c2c(nc3n(-c4ccc(Cl)cc4Cl)c(Sc4nc(-c5ccccc5)c(C#N)c(=O)[nH]4)cn23)n(C)c1=O
inactive: HCT-15 colon 63.1% | HT29 colon 57.1% | SNB-19 CNS 24.7% | PC-3 prostate 75.7% | SK-MEL-5 melanoma 90.4% | UACC-62 melanoma 63.2% | LOX IMVI melanoma 33.5% | SK-MEL-28 melanoma 87.8% | SK-MEL-2 melanoma 99% | EKVX NSCLC 59.5% | SN12C renal 33% | ACHN renal 14.2% | A498 renal 33.5% | CCRF-CEM leukemia 47.7% | MOLT-4 leukemia 75.8%
active: SNB-75 CNS -5.62% | UO-31 renal -1.67% | TK-10 renal 5.58%

CC(=O)O[C@H]1CC[C@]2(C)[C@H]3CC=C4[C@@H]5CC(C)(C)CC[C@]5(C(=O)NCCNCCN)CC[C@@]4(C)[C@]3(C)CC[C@H]2C1(C)C
inactive: SNB-75 CNS 88% | SK-MEL-5 melanoma 71.4% | SK-MEL-2 melanoma 82.5% | EKVX NSCLC 28.8% | A498 renal 38.6%
active: HCT-15 colon -89.3% | HT29 colon -92.8% | SNB-19 CNS 2.09% | PC-3 prostate -44.3% | UACC-62 melanoma -21.2% | LOX IMVI melanoma -100% | SK-MEL-28 melanoma -85.6% | SN12C renal -89.9% | UO-31 renal -91.6% | TK-10 renal -79% | ACHN renal -100% | CAKI-1 renal -68.7% | CCRF-CEM leukemia -40.1% | MOLT-4 leukemia -39.9%

Cc1cc(N2CCOCC2)nc(NCc2cc(Nc3ccnc4cc(Cl)ccc34)ccc2F)n1
active: HCT-15 colon -81.9% | HT29 colon -28.5% | SNB-75 CNS -20.3% | SNB-19 CNS -22.9% | PC-3 prostate -30% | SK-MEL-5 melanoma -98.3% | UACC-62 melanoma -83.6% | LOX IMVI melanoma -68.4% | SK-MEL-28 melanoma -73.1% | SK-MEL-2 melanoma -61.6% | EKVX NSCLC 9.33% | SN12C renal -72.7% | UO-31 renal -50.8% | TK-10 renal -14.7% | ACHN renal -12.9% | CAKI-1 renal 3.58% | A498 renal -57.8% | CCRF-CEM leukemia -10.4% | MOLT-4 leukemia -30.3%

CC1=NN(c2nc(-c3ccc(Cl)cc3)c(C#N)c(N3CCOCC3)n2)C(=O)C1
inactive: HCT-15 colon 89.3% | HT29 colon 94.1% | SNB-75 CNS 56.5% | SNB-19 CNS 94.6% | PC-3 prostate 98.5% | SK-MEL-5 melanoma 94.3% | UACC-62 melanoma 13.8% | LOX IMVI melanoma 75.5% | SK-MEL-28 melanoma 33.1% | SK-MEL-2 melanoma 87.1% | EKVX NSCLC 88.8% | SN12C renal 88.5% | UO-31 renal 71.9% | TK-10 renal 117% | ACHN renal 73.6% | CAKI-1 renal 70.1% | A498 renal 58% | CCRF-CEM leukemia 85.9% | MOLT-4 leukemia 92.1%

COc1cccc(-c2nc3sccn3c2-c2ccnc(NCCNS(=O)(=O)c3ccccc3)c2)c1
active: SK-MEL-5 melanoma -39.3% | UACC-62 melanoma -31.3% | UO-31 renal 5.71% | CAKI-1 renal 9.12%
inactive: HCT-15 colon 11.8% | HT29 colon 23.6% | SNB-75 CNS 15.2% | SNB-19 CNS 51.6% | PC-3 prostate 11.3% | LOX IMVI melanoma 24% | SK-MEL-28 melanoma 50% | SK-MEL-2 melanoma 30.1% | EKVX NSCLC 29.8% | SN12C renal 28.9% | TK-10 renal 55.5% | ACHN renal 10.4% | A498 renal 44.2% | CCRF-CEM leukemia 10.1% | MOLT-4 leukemia 12%

N#CCCN=Nc1c(O)[nH]c2ccc(F)cc12
inactive: HCT-15 colon 101% | HT29 colon 110% | SNB-75 CNS 62.7% | SNB-19 CNS 101% | PC-3 prostate 95.2% | SK-MEL-5 melanoma 99.5% | UACC-62 melanoma 102% | LOX IMVI melanoma 94.5% | SK-MEL-28 melanoma 107% | SK-MEL-2 melanoma 101% | EKVX NSCLC 90.9% | SN12C renal 101% | UO-31 renal 80.6% | TK-10 renal 108% | ACHN renal 103% | CAKI-1 renal 84.8% | A498 renal 75.8% | CCRF-CEM leukemia 107% | MOLT-4 leukemia 103%

O=S(=O)(Nc1ccc(Br)c(Cl)c1)c1ccc(-c2cnc(C3CC3)o2)cc1
active: HT29 colon -15.3% | SNB-75 CNS -5.71% | A498 renal -18.2%
inactive: HCT-15 colon 20.7% | SNB-19 CNS 35% | PC-3 prostate 23.9% | SK-MEL-5 melanoma 10.2% | UACC-62 melanoma 30.1% | LOX IMVI melanoma 43.7% | SK-MEL-28 melanoma 57.9% | SK-MEL-2 melanoma 34.4% | EKVX NSCLC 33.9% | SN12C renal 41.1% | UO-31 renal 47.5% | TK-10 renal 51.5% | ACHN renal 46.4% | CAKI-1 renal 30.9% | CCRF-CEM leukemia 19.3% | MOLT-4 leukemia 27.6%

O=C1/C(=C/c2cn(-c3ccccc3)nc2-c2ccccc2)SC(=S)N1CCc1ccccc1
inactive: HCT-15 colon 106% | HT29 colon 104% | SNB-75 CNS 71.9% | SNB-19 CNS 99% | PC-3 prostate 100% | SK-MEL-5 melanoma 101% | UACC-62 melanoma 98% | LOX IMVI melanoma 99.3% | SK-MEL-28 melanoma 118% | SK-MEL-2 melanoma 108% | EKVX NSCLC 96.6% | SN12C renal 98.6% | UO-31 renal 88.5% | TK-10 renal 106% | ACHN renal 104% | A498 renal 95.7% | CCRF-CEM leukemia 102% | MOLT-4 leukemia 99.4%

N#C/C(=C\c1ccc(-c2cc(C(F)(F)F)ccc2Cl)o1)c1nc(-c2ccco2)cs1
inactive: HCT-15 colon 103% | HT29 colon 101% | SNB-75 CNS 70% | SNB-19 CNS 95.2% | PC-3 prostate 99.5% | SK-MEL-5 melanoma 97.5% | UACC-62 melanoma 78.9% | LOX IMVI melanoma 99.5% | SK-MEL-28 melanoma 108% | SK-MEL-2 melanoma 103% | EKVX NSCLC 91.6% | SN12C renal 99% | UO-31 renal 87.9% | TK-10 renal 121% | ACHN renal 105% | CAKI-1 renal 86.2% | A498 renal 105% | CCRF-CEM leukemia 103% | MOLT-4 leukemia 101%

COc1cc2nc(N3CCCC3)nc(NCCc3ccccc3)c2cc1OC
inactive: SNB-75 CNS 93.5% | SNB-19 CNS 87.6% | PC-3 prostate 67% | SK-MEL-5 melanoma 90.3% | UACC-62 melanoma 94.7% | SK-MEL-28 melanoma 88.6% | SK-MEL-2 melanoma 103% | EKVX NSCLC 59.5% | SN12C renal 75.9% | UO-31 renal 69.2% | TK-10 renal 98.3% | ACHN renal 85.7% | CAKI-1 renal 80.5% | A498 renal 83.1%
active: HCT-15 colon -55.1% | HT29 colon 5.28% | LOX IMVI melanoma -74.8% | CCRF-CEM leukemia 0.115% | MOLT-4 leukemia -2.23%

C=CC(=O)Nc1cccc(-c2nc(SC)nc(Nc3cccc(OC)c3)c2C#N)c1
inactive: HCT-15 colon 52.5% | HT29 colon 56.9% | SNB-75 CNS 18% | SNB-19 CNS 66.9% | PC-3 prostate 53.1% | SK-MEL-5 melanoma 77% | UACC-62 melanoma 78.1% | LOX IMVI melanoma 72.1% | SK-MEL-28 melanoma 87% | SK-MEL-2 melanoma 71.2% | EKVX NSCLC 72% | SN12C renal 44.6% | UO-31 renal 42.3% | TK-10 renal 78.9% | ACHN renal 45.7% | CAKI-1 renal 44.9% | CCRF-CEM leukemia 57.5% | MOLT-4 leukemia 39.5%
active: A498 renal 9.73%

C=C(C)[C@@H]1CC[C@]2(C(=O)OC)CC[C@]3(C)[C@H](CC[C@@H]4[C@@]5(C)C/C(=C/c6ccc(OC)cc6)C(=O)C(C)(C)[C@@H]5CC[C@]43C)[C@@H]12
inactive: HCT-15 colon 59.6% | HT29 colon 32.1% | SNB-75 CNS 75.7% | SNB-19 CNS 108% | PC-3 prostate 84.9% | SK-MEL-5 melanoma 95.8% | UACC-62 melanoma 99.7% | LOX IMVI melanoma 79.6% | SK-MEL-28 melanoma 102% | SK-MEL-2 melanoma 104% | EKVX NSCLC 84.7% | SN12C renal 84.9% | UO-31 renal 79.7% | TK-10 renal 107% | ACHN renal 90.5% | CAKI-1 renal 90.5% | A498 renal 93.7% | CCRF-CEM leukemia 58.8% | MOLT-4 leukemia 58.3%

O=C(/C=C/c1ccccc1)c1ccc(O)c(CN2CCN(c3cc4c(cc3F)c(=O)c(C(=O)O)cn4C3CC3)CC2)c1
inactive: HCT-15 colon 16.9% | SNB-19 CNS 29.8% | PC-3 prostate 18.3% | UACC-62 melanoma 21.3% | SK-MEL-28 melanoma 46.5% | SK-MEL-2 melanoma 22.8% | EKVX NSCLC 43.3% | UO-31 renal 12.3% | TK-10 renal 62.7% | ACHN renal 14.4% | CAKI-1 renal 20.6% | CCRF-CEM leukemia 18.4% | MOLT-4 leukemia 35.8%
active: HT29 colon 5.56% | SNB-75 CNS -2.4% | SK-MEL-5 melanoma -42.1% | LOX IMVI melanoma 6.26% | SN12C renal 8.48% | A498 renal -18.4%

C=C(C)[C@@H]1CC[C@]2(C(=O)OC)CC[C@]3(C)[C@H](CC[C@@H]4[C@@]5(C)C/C(=C/c6cccc(I)c6)C(=O)C(C)(C)[C@@H]5CC[C@]43C)[C@@H]12
inactive: HCT-15 colon 99.3% | HT29 colon 107% | SNB-75 CNS 89.2% | SNB-19 CNS 94% | PC-3 prostate 96% | SK-MEL-5 melanoma 99% | UACC-62 melanoma 96.5% | LOX IMVI melanoma 91.9% | SK-MEL-28 melanoma 104% | SK-MEL-2 melanoma 103% | EKVX NSCLC 94.6% | SN12C renal 101% | UO-31 renal 85.2% | TK-10 renal 101% | ACHN renal 90.8% | CAKI-1 renal 82% | A498 renal 116% | CCRF-CEM leukemia 97.9% | MOLT-4 leukemia 95.8%

Reference: PubChem BioAssay (NCI)
